Test results: PubChem BioAssay (NCATS)
Results filed as inconclusive are left out. Calls of active or inactive are those of the source. Calls come from the whole dose curve; as a rule, active = well fitted curve in the direction sought with a large enough effect; inconclusive = small, poorly fitted or top-dose-only effect, or another doubt; inactive = no such curve, though single readings can be large; an effect the other way counts as inactive or inconclusive.

Columns and labels:
CRL-7250 = normal cell line; experiment: Cytotoxic Profiling of Annotated Libraries Using Quantitative High-Throughput Screening (AID 1296008); settings: Five cell lines viability, CellTiter-Glo ATP luminescence, 48-72 h; max response: hits give low values; note: nearly all actives have a fitted effect of over 60% in size; for max response: % is set by controls: 0 for no effect and ±100 for the full control effect
Summary of the method: (§1)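 Compounds were pin-transferred onto cells and incubated 48 or 72 hr at 37 degree Celsius, 95% humidity. CellTiter-Glo was added, plates sat 10 min at room temperature, then ATP-coupled luminescence was imaged as the viability read-out.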

HEK293 = experiment: as above; settings: Five cell lines viability, CellTiter-Glo ATP luminescence, 48-72 h; max response: hits give low values
Summary of the method: as §1

HaCat [1] = experiment: as above; settings: Five cell lines viability, CellTiter-Glo ATP luminescence, 48-72 h; max response: hits give low values
Summary of the method: as §1

KB-3-1 = experiment: as above; settings: Five cell lines viability, CellTiter-Glo ATP luminescence, 48-72 h; max response: hits give low values
Summary of the method: as §1

NIH3T3 = experiment: as above; settings: Five cell lines viability, CellTiter-Glo ATP luminescence, 48-72 h; max response: hits give low values
Summary of the method: as §1

HACAT [2] = experiment: qHTS assay to identify novel small-molecules to repurpose for Merkel cell carcinoma treatment (AID 1296009); settings: MCC and control cell lines, CellTiter-Glo viability, 72 h; at 44.8 µM (top of the series) unless noted; note: nearly all actives have a fitted effect of over 60% in size
Summary of the method: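 qHTS format: cells treated with library compounds in DMSO across 8 (NPC) or 11 (MIPE) concentrations. Readout after 72 hr at 37 degree celsius was CellTiter-Glo luminescence.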

C33A = experiment: Primary qHTS to identify gynecologic anti-cancer compounds using libraries of approved drugs and bioactive compounds (AID 1345084); settings: Gynecologic cancer cell panel viability, ATPlite luminescence, 48 h; series mostly up to 57.5 µM; note: % is set by controls: 0 for no effect and ±100 for the full control effect; nearly all actives have a fitted effect of over 55% in size
Summary of the method: (§2)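 Cell viability after 48 h drug treatment, ATPlite luminescence readout; five doses.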

CAOV3 = experiment: as above; settings: Gynecologic cancer cell panel viability, ATPlite luminescence, 48 h; series mostly up to 57.5 µM
Summary of the method: as §2

CASKI = experiment: as above; settings: Gynecologic cancer cell panel viability, ATPlite luminescence, 48 h; series mostly up to 57.5 µM
Summary of the method: as §2

Es-2 = experiment: as above; settings: Gynecologic cancer cell panel viability, ATPlite luminescence, 48 h; series mostly up to 57.5 µM
Summary of the method: as §2

HeLa = experiment: as above; settings: Gynecologic cancer cell panel viability, ATPlite luminescence, 48 h; series mostly up to 57.5 µM
Summary of the method: as §2

Hek293T = experiment: as above; settings: Gynecologic cancer cell panel viability, ATPlite luminescence, 48 h, control line for the selectivity index; series mostly up to 57.5 µM
Summary of the method: as §2

JEG-3 = experiment: as above; settings: Gynecologic cancer cell panel viability, ATPlite luminescence, 48 h; series mostly up to 57.5 µM
Summary of the method: as §2

OV90 = experiment: as above; settings: Gynecologic cancer cell panel viability, ATPlite luminescence, 48 h; series mostly up to 57.5 µM
Summary of the method: as §2

PA-1 = experiment: as above; settings: Gynecologic cancer cell panel viability, ATPlite luminescence, 48 h; series mostly up to 57.5 µM
Summary of the method: as §2

CC(=O)OCC1OC(OC2COC(OC3COC(OC4C(OC5C(CO)OC(OC6CCC7(C)C(CCC8(C)C7CC=C7C9CC(C)(C)CCC9(C(=O)OC9OC(CO)C(O)C(O)C9OC9OCC(OC%10OCC(O)(CO)C%10O)C(O)C9O)C(O)CC78C)C6(C)C)C(O)C5O)OCC(O)C4O)C(O)C3O)C(O)C2O)C(OC(=O)/C=C/c2ccccc2)C(O)C1OC(C)=O (stereo not given)
inactive: max response (CRL-7250) 2.77% | max response (HEK293) -18.2% | outcome (HaCat [1]) | max response (KB-3-1) 4.45% | max response (NIH3T3) -0.042% | outcome (HACAT [2]) inactive [at 4.96 µM] | activity change, negative = cytotoxicity (C33A) 6.07% [at 6.55 µM] | activity change, negative = cytotoxicity (CAOV3) -0.975% [at 6.55 µM] | activity change, negative = cytotoxicity (CASKI) 5.64% [at 6.55 µM] | activity change, negative = cytotoxicity (Es-2) -4.41% [at 6.55 µM] | activity change, negative = cytotoxicity (HeLa) 6.46% [at 6.55 µM] | activity change, negative = cytotoxicity (Hek293T) 3.2% [at 6.55 µM] | activity change, negative = cytotoxicity (JEG-3) -2.72% [at 6.55 µM] | activity change, negative = cytotoxicity (OV90) -0.455% [at 6.55 µM] | activity change, negative = cytotoxicity (PA-1) -23.4% [at 6.55 µM]

CC(C)=C1CC2[C@](C)(CC[C@@H](OC(=O)C3(C)OC3C)[C@@]2(C)O)CC1=O (stereo not given in full)
inactive: outcome (CRL-7250) | max response (HEK293) 4.03% | outcome (HaCat [1]) | max response (KB-3-1) 6.8% | max response (NIH3T3) -3.35% | outcome (HACAT [2]) | Potency (C33A) | Potency (CAOV3) | outcome (CASKI) | Potency (Es-2) | Potency (HeLa) | Potency (Hek293T) | Potency (JEG-3) | Potency (OV90) | Potency (PA-1)

CC(NC(=O)[C@H](Cc1ccccc1)NC(=O)OCc1ccccc1)C(=O)CF (stereo not given in full)
inactive: outcome (CRL-7250) | max response (HEK293) -1.18% | outcome (HaCat [1]) | outcome (KB-3-1) | max response (NIH3T3) 2.43% | outcome (HACAT [2]) | Potency (C33A) | Potency (CAOV3) | outcome (CASKI) | Potency (Es-2) | Potency (HeLa) | Potency (Hek293T) | Potency (JEG-3) | Potency (OV90) | Potency (PA-1)

N#CN1CCC[C@@H](n2nc(-c3ccc(Oc4ccc(F)cc4F)cc3)c(C(N)=O)c2N)C1
inactive: max response (CRL-7250) -1.33% | max response (HEK293) -4.05% | outcome (HaCat [1]) | outcome (KB-3-1) | max response (NIH3T3) 1.04% | outcome (HACAT [2]) | Potency (C33A) | Potency (CAOV3) | outcome (CASKI) | Potency (Es-2) | Potency (HeLa) | Potency (Hek293T) | Potency (JEG-3) | Potency (OV90) | Potency (PA-1)

CC1OC(O[C@H]2CC[C@@]3(C)C(CC[C@]4(C)C3CC=C3C5CC(C)(C)CC[C@]5(C(=O)OC5OC(CO)C(OC6OCC(OC7OCC(O)C(O)C7O)C(O)C6O)C(O)C5O)CC[C@]34C)C2(C)C)C(O)C(O)C1OC1OC(CO)C(O)C(OC2OC(CO)C(O)C(O)C2O)C1O (stereo not given in full)
inactive: max response (CRL-7250) -2.46% | max response (HEK293) -5.73% | outcome (HaCat [1]) | max response (KB-3-1) 2.43% | max response (NIH3T3) -1.17% | outcome (HACAT [2]) inactive [at 9.27 µM] | activity change, negative = cytotoxicity (C33A) -11.5% [at 6.55 µM] | activity change, negative = cytotoxicity (CAOV3) 2.33% [at 6.55 µM] | activity change, negative = cytotoxicity (CASKI) -4.77% [at 6.55 µM] | activity change, negative = cytotoxicity (Es-2) -1.46% [at 6.55 µM] | activity change, negative = cytotoxicity (HeLa) 1.79% [at 6.55 µM] | activity change, negative = cytotoxicity (Hek293T) -4.99% [at 6.55 µM] | activity change, negative = cytotoxicity (JEG-3) -5.08% [at 6.55 µM] | activity change, negative = cytotoxicity (OV90) -14.5% [at 6.55 µM] | activity change, negative = cytotoxicity (PA-1) -1.37% [at 6.55 µM]

OCC1=C[C@@H](O)[C@@H]2C=CO[C@@H](O[C@@H]3O[C@H](CO)[C@@H](O)[C@H](O)[C@H]3O)[C@H]12
inactive: max response (CRL-7250) -1.82% | max response (HEK293) 0.828% | outcome (HaCat [1]) | outcome (KB-3-1) | max response (NIH3T3) 4.6% | outcome (HACAT [2]) | Potency (C33A) | Potency (CAOV3) | outcome (CASKI) | Potency (Es-2) | Potency (HeLa) | Potency (Hek293T) | Potency (JEG-3) | Potency (OV90) | Potency (PA-1)

Cc1ncc([N+](=O)[O-])n1C[C@H](O)CN1CCOCC1
inactive: outcome (CRL-7250) | max response (HEK293) 2.87% | outcome (HaCat [1]) | outcome (KB-3-1) | max response (NIH3T3) -3.55% | outcome (HACAT [2]) | Potency (C33A) | Potency (CAOV3) | outcome (CASKI) | Potency (Es-2) | Potency (HeLa) | Potency (Hek293T) | Potency (JEG-3) | Potency (OV90) | Potency (PA-1)

O=C(O)CCc1c(C(=O)O)[nH]c2cc(Cl)cc(Cl)c12
inactive: max response (CRL-7250) -1.79% | max response (HEK293) -7.05% | outcome (HaCat [1]) | outcome (KB-3-1) | outcome (NIH3T3) | outcome (HACAT [2]) inactive [at 17.4 µM] | Potency (C33A) | Potency (CAOV3) | outcome (CASKI) | Potency (Es-2) | Potency (HeLa) | Potency (Hek293T) | Potency (JEG-3) | Potency (OV90) | Potency (PA-1)

CC/C=C\C(O)C(O)C1=C(C)C(=O)C2(O1)C(=O)NC(OC)(C(=O)c1ccccc1)C2O (stereo not given)
inactive: outcome (CRL-7250) | max response (HEK293) -0.178% | outcome (HaCat [1]) | max response (KB-3-1) 7.12% | max response (NIH3T3) -1.62% | outcome (HACAT [2]) inactive [at 17.4 µM] | Potency (C33A) | Potency (CAOV3) | outcome (CASKI) | Potency (Es-2) | Potency (HeLa) | Potency (Hek293T) | Potency (JEG-3) | Potency (OV90) | Potency (PA-1)

O=C(C1OC1/C=C/c1ccc2c(c1)OCO2)N1CCCCC1 (stereo not given)
inactive: max response (CRL-7250) 3.99% | max response (HEK293) -7.74% | outcome (HaCat [1]) | max response (KB-3-1) 5.97% | max response (NIH3T3) -1.01% | outcome (HACAT [2]) | Potency (C33A) | Potency (CAOV3) | outcome (CASKI) | Potency (Es-2) | Potency (HeLa) | Potency (Hek293T) | Potency (JEG-3) | Potency (OV90) | Potency (PA-1)

CC(=O)OCC1=C[C@@H]2OC(=O)C3=CO[C@@H](O[C@@H]4O[C@H](CO)[C@@H](O)[C@H](O)[C@H]4O)[C@H]1[C@@H]32
inactive: max response (CRL-7250) 2.42% | max response (HEK293) 4.59% | outcome (HaCat [1]) | outcome (KB-3-1) | max response (NIH3T3) 0.706% | outcome (HACAT [2]) inactive [at 17.4 µM] | Potency (C33A) | Potency (CAOV3) | outcome (CASKI) | Potency (Es-2) | Potency (HeLa) | Potency (Hek293T) | Potency (JEG-3) | Potency (OV90) | Potency (PA-1)
